Measured values: the supplement of paper PMC10646978
± gives the standard deviation.

Assays:
Details in all cases: modulator concentration 10 µM
[1] = test system: RAW-Dual (murine macrophage reporter line); test: NF-kB reporter (SEAP) activity fold change vs agonist alone; higher = enhanced NF-kB activity
Procedure, shortened: (§1)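 RAW-Dual murine macrophage reporter cells were seeded at 50 000 per well in 384-well plates and pre-incubated 1 hour at 37 °C with compound pin-transferred to 10 μM final. After 1 hour, a PRR agonist was added and cells incubated overnight. Supernatant NF-κB (SEAP, QUANTI-Blue, 620 nm absorbance) and IRF (Lucia luciferase, QUANTI-Luc, luminescence) signals were divided by the mean agonist-only control on the same plate to give fold change. Two replicate plates were averaged, with errors by propagation.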

[2] = test system: RAW-Dual (murine macrophage reporter line); test: IRF reporter (Lucia luciferase) activity fold change vs agonist alone; higher = enhanced IRF activity
Procedure, shortened: as §1

[3] = test system: RAW-Dual (murine macrophage reporter line); test: viability score (confluency relative to resting cells, overnight) (fraction); higher = more viable, active = viable (0.7 or more)
Procedure, shortened: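 Two confluency masks, generated with IncuCyte software over all imaged wells, were applied to IncuCyte images of RAW-Dual macrophages. The cells, in 384-well plates, had been exposed overnight to 10 μM final compound. The viability score is confluency as a fraction of resting cells, and a compound met the cutoff only with both masks above 70% of resting cells.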

[4] = agonist: CpG ODN 1826 0.5 ug/mL

**Q.** For `Cc1cc(C)n(CCC(=O)N2CCc3nc4ccc(F)cn4c(=O)c3C2)n1`, which NF-kB reporter [1, 4] is on record?
**A.** 1.02 ± 0.051

**Q.** And the NF-kB reporter ([1]; agonist: LPS 0.1 ug/mL)?
**A.** 0.938 ± 0.098

**Q.** What about the NF-kB reporter ([1]; agonist: MPLA […]) of the same molecule?
**A.** 1.01 ± 0.1

**Q.** What about the IRF reporter ([2]; agonist: 3'3'-cGAMP 10 ug/mL) of the same molecule?
**A.** 1.03 ± 0.06

**Q.** What about the IRF reporter ([2]; agonist: LPS 0.1 ug/mL) of the same molecule?
**A.** 1.27 ± 0.079

**Q.** And the IRF reporter ([2]; agonist: MPLA […])?
**A.** 1.21 ± 0.12

**Q.** And the viability score [3]?
**A.** 1 (active)

**Q.** With `Cc1ccccc1C(=O)N(Cc1cccnc1)c1nc2c(F)cccc2s1` as the molecule, how does the NF-kB reporter [1, 4] read?
**A.** 0.288 ± 0.019

**Q.** What about the NF-kB reporter ([1]; agonist: LPS 0.1 ug/mL) of the same molecule?
**A.** 0.749 ± 0.063

**Q.** And the NF-kB reporter ([1]; agonist: MPLA […])?
**A.** 0.645 ± 0.038

**Q.** And the IRF reporter ([2]; agonist: 3'3'-cGAMP 10 ug/mL)?
**A.** 1.34 ± 0.06

**Q.** What about the IRF reporter ([2]; agonist: LPS 0.1 ug/mL) of the same molecule?
**A.** 1.06 ± 0.11

**Q.** What about the IRF reporter ([2]; agonist: MPLA […]) of the same molecule?
**A.** 0.952 ± 0.093

**Q.** What about the viability score [3] of the same molecule?
**A.** 0.984 (active)

**Q.** `N#CC(=Cc1ccc(-c2ccc(Cl)cc2)o1)C(N)=O` was tested. Which NF-kB reporter [1, 4] did it give?
**A.** 0.783 ± 0.062

**Q.** What about the NF-kB reporter ([1]; agonist: LPS 0.1 ug/mL) of the same molecule?
**A.** 0.875 ± 0.14

**Q.** What about the NF-kB reporter ([1]; agonist: MPLA […]) of the same molecule?
**A.** 1.13 ± 0.1

**Q.** And the IRF reporter ([2]; agonist: 3'3'-cGAMP 10 ug/mL)?
**A.** 1.07 ± 0.049

**Q.** What about the IRF reporter ([2]; agonist: LPS 0.1 ug/mL) of the same molecule?
**A.** 1.43 ± 0.1

**Q.** What about the IRF reporter ([2]; agonist: MPLA […]) of the same molecule?
**A.** 1.63 ± 0.18

**Q.** And the viability score [3]?
**A.** 1.02 (active)

**Q.** `COc1ccc2c(c1)c(=O)oc1cc(OCc3cccc(C(F)(F)F)c3)ccc12` was tested. Which NF-kB reporter [1, 4] did it give?
**A.** 1.03 ± 0.076

**Q.** What about the NF-kB reporter ([1]; agonist: LPS 0.1 ug/mL) of the same molecule?
**A.** 1.01 ± 0.1

**Q.** And the NF-kB reporter ([1]; agonist: MPLA […])?
**A.** 1.04 ± 0.027

**Q.** What about the IRF reporter ([2]; agonist: 3'3'-cGAMP 10 ug/mL) of the same molecule?
**A.** 0.998 ± 0.047

**Q.** What about the IRF reporter ([2]; agonist: LPS 0.1 ug/mL) of the same molecule?
**A.** 0.97 ± 0.046

**Q.** And the IRF reporter ([2]; agonist: MPLA […])?
**A.** 1.11 ± 0.11

**Q.** What about the viability score [3] of the same molecule?
**A.** 0.995 (active)

**Q.** What does the source list for `CC(NC(=O)COc1ccc(C=NNC(=O)c2ccccc2O)cc1)c1ccccc1` (stereo unspecified)?
**A.** NF-kB reporter [1, 4]: 1.05 ± 0.13; NF-kB reporter ([1]; agonist: LPS 0.1 ug/mL): 1.03 ± 0.065; NF-kB reporter ([1]; agonist: MPLA […]): 1.02 ± 0.061; IRF reporter ([2]; agonist: 3'3'-cGAMP 10 ug/mL): 0.985 ± 0.028; IRF reporter ([2]; agonist: LPS 0.1 ug/mL): 1.63 ± 0.23; IRF reporter ([2]; agonist: MPLA […]): 1.2 ± 0.1; viability score [3]: 1.01 (active)

**Q.** `COc1ccc(OC)c(S(=O)(=O)NCC2CC(=O)N(c3ccc(Cl)cc3)C2)c1` (stereo unspecified) was tested. Which NF-kB reporter [1, 4] did it give?
**A.** 0.857 ± 0.039

**Q.** And the NF-kB reporter ([1]; agonist: LPS 0.1 ug/mL)?
**A.** 0.968 ± 0.12

**Q.** What about the NF-kB reporter ([1]; agonist: MPLA […]) of the same molecule?
**A.** 0.911 ± 0.052

**Q.** And the IRF reporter ([2]; agonist: 3'3'-cGAMP 10 ug/mL)?
**A.** 0.762 ± 0.035

**Q.** And the IRF reporter ([2]; agonist: LPS 0.1 ug/mL)?
**A.** 1.27 ± 0.23

**Q.** And the IRF reporter ([2]; agonist: MPLA […])?
**A.** 1.21 ± 0.35

**Q.** And the viability score [3]?
**A.** 1.01 (active)

**Q.** `CC(C)n1cnc(S(=O)(=O)N2CCC(S(=O)(=O)Cc3ccccc3)CC2)c1` was tested. Which NF-kB reporter [1, 4] did it give?
**A.** 0.891 ± 0.05

**Q.** What about the NF-kB reporter ([1]; agonist: LPS 0.1 ug/mL) of the same molecule?
**A.** 0.891 ± 0.072

**Q.** What about the NF-kB reporter ([1]; agonist: MPLA […]) of the same molecule?
**A.** 1.02 ± 0.055

**Q.** What about the IRF reporter ([2]; agonist: 3'3'-cGAMP 10 ug/mL) of the same molecule?
**A.** 1.06 ± 0.062

**Q.** What about the IRF reporter ([2]; agonist: LPS 0.1 ug/mL) of the same molecule?
**A.** 1.3 ± 0.3

**Q.** What about the IRF reporter ([2]; agonist: MPLA […]) of the same molecule?
**A.** 1.37 ± 0.34

**Q.** What about the viability score [3] of the same molecule?
**A.** 1 (active)

**Q.** What does the source list for `CC(=O)c1ccc2c3c([nH]c2c1)CCCC3`?
**A.** NF-kB reporter [1, 4]: 0.792 ± 0.072; NF-kB reporter ([1]; agonist: LPS 0.1 ug/mL): 0.823 ± 0.072; NF-kB reporter ([1]; agonist: MPLA […]): 1.01 ± 0.092; IRF reporter ([2]; agonist: 3'3'-cGAMP 10 ug/mL): 0.936 ± 0.05; IRF reporter ([2]; agonist: LPS 0.1 ug/mL): 1.34 ± 0.077; IRF reporter ([2]; agonist: MPLA […]): 1.53 ± 0.15; viability score [3]: 1.01 (active)

**Q.** With `CCOC(=O)C1=C(C)NC(C)=C(C(=O)OCC)C1c1cccs1` as the molecule, how does the NF-kB reporter [1, 4] read?
**A.** 0.836 ± 0.23

**Q.** What about the NF-kB reporter ([1]; agonist: LPS 0.1 ug/mL) of the same molecule?
**A.** 0.998 ± 0.089

**Q.** And the NF-kB reporter ([1]; agonist: MPLA […])?
**A.** 0.965 ± 0.12

**Q.** And the IRF reporter ([2]; agonist: 3'3'-cGAMP 10 ug/mL)?
**A.** 0.929 ± 0.071

**Q.** And the IRF reporter ([2]; agonist: LPS 0.1 ug/mL)?
**A.** 1.09 ± 0.3

**Q.** And the IRF reporter ([2]; agonist: MPLA […])?
**A.** 1.08 ± 0.25

**Q.** And the viability score [3]?
**A.** 0.978 (active)

**Q.** With `N#Cc1cc(-c2n[nH]c(-c3ccncc3)n2)ccn1` as the molecule, how does the NF-kB reporter [1, 4] read?
**A.** 0.998 ± 0.19

**Q.** What about the NF-kB reporter ([1]; agonist: LPS 0.1 ug/mL) of the same molecule?
**A.** 1.06 ± 0.32

**Q.** And the NF-kB reporter ([1]; agonist: MPLA […])?
**A.** 0.958 ± 0.077

**Q.** What about the IRF reporter ([2]; agonist: 3'3'-cGAMP 10 ug/mL) of the same molecule?
**A.** 0.891 ± 0.035

**Q.** And the IRF reporter ([2]; agonist: LPS 0.1 ug/mL)?
**A.** 1.13 ± 0.25

**Q.** What about the IRF reporter ([2]; agonist: MPLA […]) of the same molecule?
**A.** 1.12 ± 0.28

**Q.** And the viability score [3]?
**A.** 1 (active)

**Q.** `COc1cc(Nc2ncc3c(n2)-c2ccc(Cl)cc2C(c2c(F)cccc2OC)=NC3)ccc1C(=O)O` was tested. Which NF-kB reporter [1, 4] did it give?
**A.** 0.416 ± 0.036

**Q.** What about the NF-kB reporter ([1]; agonist: LPS 0.1 ug/mL) of the same molecule?
**A.** 0.72 ± 0.038

**Q.** And the NF-kB reporter ([1]; agonist: MPLA […])?
**A.** 0.775 ± 0.081

**Q.** What about the IRF reporter ([2]; agonist: 3'3'-cGAMP 10 ug/mL) of the same molecule?
**A.** 0.974 ± 0.045

**Q.** And the IRF reporter ([2]; agonist: LPS 0.1 ug/mL)?
**A.** 1.06 ± 0.062

**Q.** And the IRF reporter ([2]; agonist: MPLA […])?
**A.** 1.06 ± 0.15

**Q.** And the viability score [3]?
**A.** 0.92 (active)

**Q.** What does the source list for `CCOc1cc(C=C2SC(=S)N(CCS(=O)(=O)O)C2=O)ccc1O`?
**A.** NF-kB reporter [1, 4]: 0.952 ± 0.087; NF-kB reporter ([1]; agonist: LPS 0.1 ug/mL): 1.04 ± 0.077; NF-kB reporter ([1]; agonist: MPLA […]): 0.951 ± 0.15; IRF reporter ([2]; agonist: 3'3'-cGAMP 10 ug/mL): 0.925 ± 0.027; IRF reporter ([2]; agonist: LPS 0.1 ug/mL): 1.28 ± 0.14; IRF reporter ([2]; agonist: MPLA […]): 0.997 ± 0.2; viability score [3]: 1.02 (active)

**Q.** For `O=C(c1ccccc1)C1OC1(CBr)c1ccccc1` (stereo unspecified), which NF-kB reporter [1, 4] is on record?
**A.** 1.06 ± 0.06

**Q.** And the NF-kB reporter ([1]; agonist: LPS 0.1 ug/mL)?
**A.** 0.76 ± 0.052

**Q.** What about the NF-kB reporter ([1]; agonist: MPLA […]) of the same molecule?
**A.** 0.663 ± 0.039

**Q.** What about the IRF reporter ([2]; agonist: 3'3'-cGAMP 10 ug/mL) of the same molecule?
**A.** 0.0937 ± 0.0033

**Q.** And the IRF reporter ([2]; agonist: LPS 0.1 ug/mL)?
**A.** 0.69 ± 0.072

**Q.** What about the IRF reporter ([2]; agonist: MPLA […]) of the same molecule?
**A.** 0.913 ± 0.17

**Q.** What about the viability score [3] of the same molecule?
**A.** 0.833 (active)
